# Results as given in PubChem BioAssay (EPA / NIEHS).
# Records with an inconclusive call do not appear. Active and inactive are the calls of the source. Rule for the calls, unless noted: active = hit-call score of the fitted dose curve at least 0.9, where 1 is the maximum; inactive = score below 0.9.
# How the values were obtained:
# [1] = CCTE_Shafer_MEA_acute_firing_rate_mean: CCTE's Neural Acute Assay for Mean Firing Rate, Shafer Lab (AID 2284009);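 note: analyzed for loss of signal so actives lower firing rate relative to DMSO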
# Procedure, shortened: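 Read-out: well-mean spike rate (spikes/recording length/electrodes), % change from 40 min pre-dose baseline to 40 min with compound. Rat cortical cultures, DIV 13 or 15, 37 C; 0.03-40 uM; DMSO as negative control.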
# [2] = CCTE_Harrill_HTTr_Viability_MCF7: CCTE's 6-hour Cell Viability Assessment for the High-Throughput Transcriptomics (HTTr) Platform, in MCF-7 cells cultured in DMEM + 10% fetal bovine serum, Harrill Lab (AID 2284010)
# Procedure, shortened: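 Membrane integrity was scored by high-content imaging of propidium iodide dye exclusion after a 6 h exposure across an eight-point dilution series. Data were fitted bidirectionally relative to DMSO as negative control and baseline.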
# [3] = CCTE_Harrill_HTTr_Apoptosis_MCF7: CCTE's 6-hour Apoptosis Assessment for the High-Throughput Transcriptomics (HTTr) Platform, in MCF-7 cells cultured in DMEM + 10% fetal bovine serum, Harrill Lab (AID 2284011)
# Procedure, shortened: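 MCF-7 (DMEM + 10% FBS), 384-well; 8-pt dilution series, 6 h chemical exposure; caspase-3/7 activation via CellEvent Caspase 3/7 Green, HCI; bidirectional fit vs DMSO.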
# [4] = CCTE_Harrill_HTTr_CellCount_MCF7: CCTE's Cell Proliferation Assessment for the High-Throughput Transcriptomics (HTTr) Platform, Harrill Lab (AID 2284012; active = hit-call score of the fitted dose curve at least 0.9, where 1 is the maximum;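 note: cells exposed to compound for six hours; intended direction is loss of nuclei count meaning fewer cells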)
# Procedure, shortened: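 MCF-7 cells were exposed for 6 h to an eight-point dilution series; Hoechst-labeled nuclei were counted by high content imaging. Curves were fitted bidirectionally against DMSO as negative control and baseline, with signal loss indicating reduced cell count.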
# [5] = CCTE_Shafer_MEA_acute_burst_number: CCTE's Neural Acute Assay for Single-Electrode Bursts, Shafer Lab (AID 2284013)
# Procedure, shortened: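 Rat cortical cultures, DIV 13/15; 40 min baseline, then 40 min with compound 0.03-40 uM, 37 C. Spikes: 300-5000 Hz band-pass, threshold 8x rms noise. Readout = % change in single-electrode bursts vs baseline, loss-of-signal fit.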
# [6] = CCTE_Shafer_MEA_acute_burst_duration_mean: CCTE's Neural Acute Assay for Mean Burst Duration, Shafer Lab (AID 2284014);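 note: hits are decreases in mean burst duration relative to DMSO controls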
# Procedure, shortened: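 Primary rat cortical neurons on 16-electrode MEA wells, treated on DIV 13 or 15 with compound (0.03-40 uM; ≥3 wells each). 40-min baseline and 40-min exposure recordings at 37 C; percent change in mean burst duration per well versus DMSO.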
# [7] = CCTE_Shafer_MEA_acute_per_burst_spike_number_mean: CCTE's Neural Acute Assay for Average Number of Spikes Per Burst, Shafer Lab (AID 2284015);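 note: hits are decreases in mean spikes per burst versus baseline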
# Procedure, shortened: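 Primary rat cortical neurons on 48-well MEA plates, treated on DIV 13 or 15 at 0.03-40 uM. Spontaneous activity recorded 40 min before and 40 min after compound at 37 C; percent change in mean spikes per single-electrode burst per well, fitted in the loss direction versus DMSO.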
# [8] = CCTE_Shafer_MEA_acute_interburst_interval_mean: CCTE's Neural Acute Assay for Mean Interburst Interval, Shafer Lab (AID 2284016);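 note: percent change of mean interburst interval versus each well's own pre-dose baseline; curves fitted for decrease in interburst interval relative to DMSO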
# Procedure, shortened: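 Primary rat cortical neurons on 16-electrode MEA wells were recorded 40 min at baseline on DIV 13 or 15, then 40 min after compound (0.03-40 uM), at 37 C. Value is percent change in mean interburst interval per well, DMSO as negative control.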
# [9] = CCTE_Shafer_MEA_acute_burst_percentage_mean: CCTE's Neural Acute Assay for Percentage of Spikes in a Burst, Shafer Lab (AID 2284017);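 for AC50: curve fitted for loss of signal so potency reflects decreased burst percentage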
# Procedure, shortened: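 Primary rat cortical neurons on 16-electrode MEA wells; 40 min baseline recorded at DIV 13 or 15, then 40 min after compound (0.03-40 uM) at 37 C. Well-mean fraction of spikes in single-electrode bursts; percent change from baseline, DMSO as negative control.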
# [10] = CCTE_Shafer_MEA_acute_burst_percentage_std: CCTE's Neural Acute Assay for Standard Deviation of Burst Percentage, Shafer Lab (AID 2284018);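 note: fitted in the negative direction so actives lower burst percentage SD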
# Procedure, shortened: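 Primary rat cortical neurons on 16-electrode MEA wells were recorded 40 min at baseline (DIV 13 or 15), then 40 min after compound (0.03-40 uM), at 37 C. Well value is SD across electrodes of spikes-in-bursts/total spikes; endpoint is percent change, DMSO-referenced.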
smiles,measurement,setting,value
O=C(O)C(Cl)(Cl)Cl,outcome,[1],inactive
same,outcome,[2],inactive
same,outcome,[3],inactive
same,outcome,[4],inactive
same,outcome,[5],inactive
same,outcome,[6],inactive
same,outcome,[7],inactive
same,outcome,[8],inactive
same,outcome,[9],inactive
same,outcome,[10],inactive
CCC(=O)C(CC(C)N(C)C)(c1ccccc1)c1ccccc1 (centres undefined),AC50,[1],0.052 µM (active)
same,outcome,[2],inactive
same,outcome,[3],inactive
same,outcome,[4],inactive
same,outcome,[5],inactive
same,AC50,[6],0.208 µM (active)
same,outcome,[7],inactive
same,outcome,[8],inactive
same,AC50,[9],26.2 µM (active)
same,outcome,[10],inactive
BrCCBr,outcome,[2],inactive
same,outcome,[3],inactive
CCCCCCCCc1ccc(O)cc1,AC50,[1],3.15 µM (active)
same,outcome,[2],inactive
same,outcome,[3],inactive
same,outcome,[4],inactive
same,AC50,[5],2.53 µM (active)
same,outcome,[6],inactive
same,outcome,[7],inactive
same,AC50,[8],5 µM (active)
same,AC50,[9],12.7 µM (active)
same,AC50,[10],20 µM (active)
CC(C)(C)c1cc(O)ccc1O,outcome,[1],inactive
same,outcome,[5],inactive
same,outcome,[6],inactive
same,outcome,[7],inactive
same,outcome,[8],inactive
same,AC50,[9],20 µM (active)
same,outcome,[10],inactive
P.[In],outcome,[2],inactive
same,outcome,[3],inactive
same,outcome,[4],inactive
COc1ccc(C=O)cc1,outcome,[2],inactive
same,outcome,[3],inactive
same,outcome,[4],inactive
COP(=S)(OC)Oc1cc(Cl)c(Cl)cc1Cl,outcome,[2],inactive
same,outcome,[3],inactive
same,outcome,[4],inactive
CC(C)C1CCC(Cc2ccc(Cl)cc2)C1(O)Cn1cncn1 (centres undefined),outcome,[2],inactive
same,outcome,[3],inactive
same,outcome,[4],inactive
Cc1ccccc1N,outcome,[2],inactive
same,outcome,[3],inactive
Nc1ccc(-c2ccc(N)c(Cl)c2)cc1Cl,outcome,[2],inactive
same,outcome,[3],inactive
same,outcome,[4],inactive
C[C@]12CC[C@H](O)CC1=CC[C@@H]1[C@@H]2CC[C@]2(C)C(=O)CC[C@@H]12,outcome,[2],inactive
same,outcome,[3],inactive
same,outcome,[4],inactive
CN(C)N=O,outcome,[2],inactive
same,outcome,[3],inactive
same,outcome,[4],inactive
ClCCBr,outcome,[2],inactive
same,outcome,[3],inactive
Cc1ccc2ccccc2c1C,outcome,[2],inactive
same,outcome,[3],inactive
N#CCCO,outcome,[2],inactive
same,outcome,[3],inactive
same,outcome,[4],inactive
COP(=S)(OC)Oc1cc(Cl)c(Br)cc1Cl,outcome,[2],inactive
same,outcome,[3],inactive
COP(=S)(OC)Oc1ccc(Sc2ccc(OP(=S)(OC)OC)cc2)cc1,outcome,[2],inactive
same,outcome,[3],inactive
COC[C@H](C)N(C(=O)CCl)c1c(C)csc1C,outcome,[2],inactive
same,outcome,[3],inactive
CCCCOCCOC(C)=O,outcome,[2],inactive
same,outcome,[3],inactive
same,outcome,[4],inactive
Cc1cc(Cl)ccc1O[C@H](C)C(=O)O,outcome,[2],inactive
same,outcome,[3],inactive
O=S(=O)(c1ccc(Cl)cc1)c1ccc(Cl)cc1,outcome,[2],inactive
same,outcome,[3],inactive
same,outcome,[4],inactive
CC12CC1(C)C(=O)N(c1cc(Cl)cc(Cl)c1)C2=O (centres undefined),outcome,[2],inactive
same,outcome,[3],inactive
same,outcome,[4],inactive
COc1cc(-c2ccc(N)c(OC)c2)ccc1N,outcome,[2],inactive
same,outcome,[3],inactive
same,outcome,[4],inactive
ClC1=C(Cl)[C@]2(Cl)[C@H]3[C@H]([C@H]4C=C[C@H]3C4)[C@@]1(Cl)C2(Cl)Cl,outcome,[2],inactive
same,outcome,[3],inactive
same,outcome,[4],inactive
CCOP(=S)(OCC)Oc1ccc(S(C)=O)cc1 (centres undefined),outcome,[2],inactive
same,outcome,[3],inactive
same,outcome,[4],inactive
COP(=O)(OC)O/C(=C\Cl)c1cc(Cl)c(Cl)cc1Cl,outcome,[2],inactive
same,outcome,[3],inactive
COP(=O)(OC)OC,outcome,[2],inactive
same,outcome,[3],inactive
same,outcome,[4],inactive
CCCCCCCCC(=O)NCc1ccc(O)c(OC)c1,outcome,[2],inactive
same,outcome,[3],inactive
same,outcome,[4],inactive
NC(=O)CF,outcome,[2],inactive
same,outcome,[3],inactive
same,outcome,[4],inactive
CCNc1nc(NC(C)(C)C)nc(SC)n1,outcome,[2],inactive
same,outcome,[3],inactive
O=Cc1cccc(Oc2ccccc2)c1,outcome,[2],inactive
same,outcome,[3],inactive
CN(CCCC(=O)c1cccnc1)N=O,outcome,[2],inactive
same,outcome,[3],inactive
[O-][Cl+2]([O-])O,outcome,[2],inactive
same,outcome,[3],inactive
same,outcome,[4],inactive
NC(=O)O,outcome,[2],inactive
same,outcome,[3],inactive
CC(=O)c1cc(C(C)(C)C)cc2c1CCC2(C)C,outcome,[2],inactive
same,outcome,[3],inactive
CN(C)P(=O)(N(C)C)N(C)C,outcome,[2],inactive
same,outcome,[3],inactive
CNC,outcome,[2],inactive
same,outcome,[3],inactive
COC(=O)c1sccc1S(=O)(=O)NC(=O)Nc1nc(C)nc(OC)n1,outcome,[2],inactive
same,outcome,[3],inactive
Oc1c(I)cc(I)cc1I,outcome,[2],inactive
same,outcome,[3],inactive
same,outcome,[4],inactive
Cc1ccc(N)cc1Cl,outcome,[2],inactive
same,outcome,[3],inactive
same,outcome,[4],inactive
CC(C)OC(=O)Nc1ccccc1,outcome,[2],inactive
same,outcome,[3],inactive
same,outcome,[4],inactive
Nc1cccc2ccccc12,AC50,[2],37.4 µM (active)
same,outcome,[3],inactive
same,outcome,[4],inactive
C=CC#N,outcome,[2],inactive
same,outcome,[3],inactive
same,outcome,[4],inactive
Cc1ccccc1C(=O)Nc1cccc(OC(C)C)c1,outcome,[2],inactive
same,outcome,[3],inactive
same,outcome,[4],inactive
Oc1cccc2cccnc12,outcome,[2],inactive
same,outcome,[3],inactive
same,outcome,[4],inactive
CC(C)CCCCCCOC(=O)c1ccccc1C(=O)OCCCCCCC(C)C,outcome,[2],inactive
same,outcome,[3],inactive
same,outcome,[4],inactive
CCOP(=S)(OCC)Oc1nc(Cl)c(Cl)cc1Cl,outcome,[2],inactive
same,outcome,[3],inactive
same,outcome,[4],inactive
CC(C)c1cccc(C(C)C)c1O,outcome,[2],inactive
same,outcome,[3],inactive
same,outcome,[4],inactive
O=[N+]([O-])c1ccc(O)c([N+](=O)[O-])c1,outcome,[2],inactive
same,outcome,[3],inactive
same,outcome,[4],inactive
COc1ccc(C(O)(c2cncnc2)C2CC2)cc1 (centres undefined),outcome,[2],inactive
same,outcome,[3],inactive
same,outcome,[4],inactive
Oc1ccc(-c2ccccc2)cc1,outcome,[2],inactive
same,outcome,[3],inactive
same,outcome,[4],inactive
CC(Br)C(=O)O (centres undefined),outcome,[2],inactive
same,outcome,[3],inactive
same,outcome,[4],inactive
CCCCCCCCCl,outcome,[2],inactive
same,outcome,[3],inactive
same,outcome,[4],inactive
O=CC=O,outcome,[2],inactive
same,outcome,[3],inactive
same,outcome,[4],inactive
C[C@H]1CCCC(=O)CCC/C=C/c2cc(O)cc(O)c2C(=O)O1,outcome,[2],inactive
same,outcome,[3],inactive
same,outcome,[4],inactive
COc1cc2c(cc1OC)[C@@]13CCN4CC5=CCO[C@H]6CC(=O)N2[C@H]1[C@H]6[C@H]5C[C@H]43,outcome,[2],inactive
same,outcome,[3],inactive
same,outcome,[4],inactive
